NPC1 prom act – activators of NPC1 promoter; Huh7 NPC1 promoter luciferase reporter, 24 h; Potency, µM (titrated, usually from 9.22 µM), hits mostly activators; 320,000 compounds, 2.4% hits; note: nearly all actives have a fitted effect of over 60% in size
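Quantitative HTS used a cell-based reporter: Huh7 cells stably bearing the NPC1 promoter upstream of luciferase were treated with compounds for 24 h, and promoter activation was read as luminescence.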
ELG1 genotoxic – inducers of genotoxicity in HEK293T ELG1-luciferase cells; HEK293T ELG1-luciferase reporter, luminescence, 16 h; Potency, µM (doses to about 46 µM), most hits filed as activators; 330,000 compounds, 1.3% hits; AID 504466; note: nearly all actives have a fitted effect of over 60% in size
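After overnight (16 hr) compound treatment at 37 °C, ELG1-luciferase HEK293T cells were lysed with ONE-Glo; luminescence quantified 30 min later at room temperature.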
Rab9 prom act – activates the Rab9 promoter | Huh7 Rab9 promoter-luciferase reporter, luminescence, 24 h | Potency, µM (highest dose often 9.22 µM), most hits filed as activators | 320,000 compounds, 2.8% hits | AID 485297; note: nearly all actives have a fitted effect of over 60% in size
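Promoter activation is measured as luciferase luminescence in Huh7 cells stably transfected with a Rab9 promoter–luciferase construct, following 24 h compound exposure at 37 °C and 10 min reagent incubation at ambient temperature.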
SMN2 splice enh – SMN2 splice variant enhancement. 210,000 compounds, 2.8% hits. Potency, µM (highest dose often 46.1 µM), hits mostly activators. HEK293 SMN2-luciferase splicing reporter, luminescence, 30-36 h; note: nearly all actives have a fitted effect of over 55% in size
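HEK293 cells carry an SMN2 […]–luciferase reporter in which exon 7 inclusion puts luciferase in frame. Cells were plated 10-12 h before compound addition, then incubated 30-36 h at 37C. ONE-Glo luminescence was read; sodium butyrate at 4.5 mM final served as control.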
FLuc counter – firefly luciferase modulation, counter-screen for miR-21 project | purified FLuc, Km substrates, luminescence inhibition | AID 588342 | P08659 | 360,000 compounds, 6.9% hits | Potency, µM (series often up to 57.5 µM), hits mostly inhibitors; note: nearly all actives have a fitted effect of over 55% in size
Target sequence (P08659 whole entry, looked up): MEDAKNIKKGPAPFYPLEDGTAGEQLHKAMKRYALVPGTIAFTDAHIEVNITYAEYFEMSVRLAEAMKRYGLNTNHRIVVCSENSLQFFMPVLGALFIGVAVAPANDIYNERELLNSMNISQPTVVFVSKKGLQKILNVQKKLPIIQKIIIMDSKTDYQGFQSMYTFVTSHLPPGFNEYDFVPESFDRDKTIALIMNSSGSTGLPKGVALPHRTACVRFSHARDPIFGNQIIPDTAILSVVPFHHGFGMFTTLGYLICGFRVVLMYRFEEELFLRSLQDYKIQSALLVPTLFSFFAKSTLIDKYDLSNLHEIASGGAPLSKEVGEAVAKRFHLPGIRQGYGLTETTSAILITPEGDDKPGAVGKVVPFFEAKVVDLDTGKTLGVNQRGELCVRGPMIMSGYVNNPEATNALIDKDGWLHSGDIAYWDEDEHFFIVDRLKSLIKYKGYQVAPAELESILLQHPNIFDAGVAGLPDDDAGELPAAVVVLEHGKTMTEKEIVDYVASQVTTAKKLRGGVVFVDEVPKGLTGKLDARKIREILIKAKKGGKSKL
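Purified P. pyralis luciferase (10nM final) with 10uM D-luciferin and 10uM ATP (Km levels) in 50mM Tris acetate pH 7.5, 10mM Mg acetate, 0.01% Tween-20, 0.05% BSA; qHTS 6-point titration, ~60 µM downward; luminescence read.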
A number is an active result; 0 = inactive; ? = inconclusive; - = no result shown; [ ] = another dose, or the depositor's remark. Rows were chosen to be rich in hits. Some 7.5% of all compounds tested hit in one or more screens of this group. Calls come from the whole dose curve; as a rule, active = well fitted curve in the direction sought with a large enough effect; inconclusive = small, poorly fitted or top-dose-only effect, or another doubt; inactive = no such curve, though single readings can be large; an effect the other way counts as inactive or inconclusive.

SMILES	NPC1 prom act	ELG1 genotoxic	Rab9 prom act	SMN2 splice enh	FLuc counter
COc1ccc(-c2nc3ccc([N+](=O)[O-])cc3[nH]2)cc1	1.58µM	?	1.12µM	1µM	1.51µM
Cn1c(C(=O)NCc2ccccn2)cc2c(=O)n3ccccc3nc21	?	?	2µM	14µM	15µM
Cc1cc(C(=O)Cn2nc(C(=O)O)c3ccccc3c2=O)c(C)n1-c1ccc(F)cc1	0	?	0	?	2.69µM
COc1ccccc1CNC(=O)CN(CCc1ccccc1)S(C)(=O)=O	0	0	0	-	0
CCOC(=O)Cc1cc(-c2ccc(O)cc2)nc2ccc3ccccc3c12	0	0	0	0	0
O=C(COC(=O)C1CC(=O)N(Cc2ccco2)C1)Nc1nc(-c2ccc(F)cc2)cs1 (stereo not drawn)	-	0	-	-	-
Cc1ccn2cc(-c3cccc([N+](=O)[O-])c3)nc2c1	0.562µM	0.461µM	?	1.78µM	0.675µM
O=S(=O)(c1cccs1)N1CCN(Cc2nc3ccccc3s2)CC1	0	0	0	0	17µM
O=C(N/N=C/c1c[nH]c2ccccc12)c1ccc2c(c1)OCCO2	?	?	?	-	0.953µM
CCc1ccccc1NC(=O)C1CCCN(S(=O)(=O)c2ccc3[nH]c(=O)ccc3c2)C1 (stereo not drawn)	-	-	-	-	0
O=C1COC(c2ccccc2O)=NN1CCCN1CCCC1	-	-	-	0[9.22 µM]	-
COc1ccc2occ(C(=O)c3ccccc3)c2c1	0	?	?	?	13µM
Cc1ccc(/C=C2\SC(N3CCCCC3)=NC2=O)cc1	0	0	?	-	19µM
COc1cc(SC)ccc1C(=O)Nc1ccc(OCC(=O)N2CCOCC2)cc1	2.8µM	?	1.8µM	-	0.48µM
Cc1cc(NC(=O)c2ccc3nc(C)sc3c2)no1	0.891µM	9.2µM	1.78µM	3.98µM	?
O=C(NC(O)C(=O)c1ccccc1)c1ccccn1 (stereo not drawn)	0	0	0	-	15µM
O=[N+]([O-])c1ccc(Nc2cccc(F)c2)nc1	0	0	0	0	0
COc1cccc(OCC(=O)NCCS(=O)(=O)N2CCN(c3ccccc3F)CC2)c1	-	-	-	-	0
O=C(CN1CCCC1)Nc1ccc(NC(=O)Nc2ccccc2Cl)cc1	0	?	0	0	21µM
Clc1ccc(-c2csc(N3CCOCC3)n2)cc1	?	?	3.16µM	17.8µM	10.7µM
COc1ccc2nc(SC)c(C#N)cc2c1	0	0	0	0	0
O=C(/C=C/c1ccco1)Nc1ccc(N2CCCC2)cc1	3.55µM	?	2.82µM	15.8µM	2.39µM
CC(C)(C)NC(=O)CN(C(=O)CS(=O)CC(=O)Nc1ccc(F)cc1)c1ccc(Cl)cc1 (stereo not drawn)	0	0	0	0	0
CCOc1ccc(S(=O)(=O)N(CC)CC(=O)NCc2cccnc2)cc1C	0	0	0	-	0
CCC(=O)Nc1sc2c(c1C#N)CCCCC2	0	0	?	?	0[2.3 µM]
SMILES	NPC1 prom act	ELG1 genotoxic	Rab9 prom act	SMN2 splice enh	FLuc counter
Cc1ccc2oc(C(=O)NCCCN3CCOCC3)c(C)c2c1	3.2µM	18µM	4µM	-	13µM
CCOC(=O)Cc1ccc2sc(-c3ccccc3)nc2c1	3.2µM	6.5µM	1.6µM	16µM	0.48µM
COc1ccc(NC(=O)c2cc3c(-c4ccc(OC)c(OC)c4)nn(C)c3s2)cc1OC	0	0	0	0	11µM
COc1ccc(N=Cc2sc(O)c3ccccc23)cc1	?	0	1.6µM	2.8µM	3.8µM
O=C(Nc1ccc(-c2nc3ncccc3o2)cc1)c1ccc(Br)o1	0	0	0	0	0
CNc1ncnc2ccc(-c3c(C)noc3C)cc12	0	-	0	-	0
Cc1nc2ccccc2cc1OCc1ccc(Cl)cc1	0	0	0	0	?
O=C(Nc1ccc(OCC(=O)N2CCOCC2)cc1)c1ccccc1Cl	0	?	0	-	1.7µM
Cc1cccc(NC(=O)c2sc3nc(-c4cc5ccc(O)cc5oc4=O)[nH]c(=O)c3c2C)c1	-	-	-	-	0
CN(C)c1cccc(C(=O)Nc2ccc(N3CCOCC3)cc2)c1	0	?	?	?	21µM
COc1ccccc1/C=C/C(=O)Nc1ccc2c(c1)OCCO2	?	?	0.708µM	2.82µM	0.849µM
COc1ccc(C(=O)NNC2=CC(=O)CC(C)(C)C2)cc1	0	0	0	0[1.84 µM]	0
COc1ccc2cc3cc(C(=O)N4CCCCC4C)oc3nc2c1 (stereo not drawn)	1.12µM	2.31µM	0.447µM	-	3.38µM
O=C(Cn1cc(C(F)(F)F)ccc1=O)Nc1ccccc1	0	0	0	-	0
Cc1ccc(/C=N/Nc2nc(Cl)c(Cl)cc2Cl)s1	?	?	?	?	6µM
CC(C)(C)c1csc(NC(=O)c2c(F)c(F)c(F)c(F)c2F)n1	0	0	0	-	0
Cc1cc2c(OCC(CNC(C)(C)C)OC(=O)c3ccccc3)cccc2[nH]1 (stereo not drawn)	-	-	-	0	-
O=C(COC(=O)c1n[nH]c2ccccc12)c1ccc(F)c(F)c1	0	0	0	-	9.5µM
COc1ccc(/C=N/NC(=O)c2nonc2C)cc1	0	?	?	?	1.9µM
Cc1c2cnn(-c3ccccc3)c(=O)c2c(C)n1CCCC(=O)Nc1ccc(F)cc1F	-	-	-	0	0
Cc1cc(C(=O)COC(=O)c2ccccc2O)c(C)n1Cc1cccs1	0	0	0	-	0.085µM
COc1ccc(-n2cc(-c3ccccc3)c3c(NCCc4ccc(OC)c(OC)c4)ncnc32)cc1	-	-	-	-	0
COc1cc(/C=N/NC(=O)c2cccc([N+](=O)[O-])c2)ccc1O	0	0	0	0	0
CCOC(=O)N1CCC(NC(=O)c2cnn(-c3ccc(F)cc3)c2-n2cccc2)CC1	-	-	-	-	0
CC(=O)N/N=c1\sc2ccccc2n1C	0	0	0	0	0
SMILES	NPC1 prom act	ELG1 genotoxic	Rab9 prom act	SMN2 splice enh	FLuc counter
Clc1cc(NCc2cccs2)ccc1N1CCOCC1	?	18µM	?	?	?
COc1cc(-c2nnc(-c3ccncc3)o2)ccc1OCc1ccccc1	0	0	0	-	?
CC(NC(=O)c1ccnn1C)C1CCCO1 (stereo not drawn)	0	0	0	0	0
COC(=O)/C(C#N)=C/c1ccc(N2CCOCC2)c([N+](=O)[O-])c1	0	0	0	-	0
S=c1[nH]nc(-c2ccccc2Cl)n1/N=C/C=C/c1ccco1	0	0	0	-	0
CCOc1ccc(OCCCC(=O)N2CCN(S(=O)(=O)c3ccc(Cl)cc3)CC2)cc1	0	0	0	-	0
Cc1ccccc1-c1cc2nc(C)c(C)c(=O)n2[nH]1	?	?	?	-	19µM
CC1C(=O)NN=C1C(=O)N/N=C\C(Br)=C\c1ccccc1 (stereo not drawn)	2.51µM	?	2.24µM	22.4µM	1.51µM
O=C1c2ccccc2NC(c2ccccn2)N1c1ccccc1F (stereo not drawn)	0	0	0	0	0
CCOc1ccc2nc(SCc3ccc(OC)cc3)sc2c1	0	0	0	0	13.5µM
O=C(Nc1ccccc1C(=O)Nc1ccc(Br)cn1)c1ccccc1Cl	0	0	0	-	?
Cc1cc(=O)n(Cc2c(F)cccc2Cl)c2c1c(C)nn2C	-	-	-	-	0
